Rows were chosen to be rich in hits. Some 12% of all compounds tested hit in one or more screens of this group.
Sfp inh: inhibitors of Bacillus subtilis Sfp phosphopantetheinyl transferase | 310,000 tested, 3.5% active | Potency, µM, actives largely listed as inhibitors | Biochemical Sfp PPTase activity, qHTS | Q9F4F7 | AID 1490;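 note: the enzyme is Sfp with the accession as filed and its product quenches rhodamine fluorescence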
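Step 1, compound plus 15 nM Sfp-PPTase, 15 min, room temperature. Step 2, add rhodamine-CoA (5 uM) and BHQ-2-YbbR (12.5 uM). Step 3, read 525/598 nm fluorescence at 0 and 30 min.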
HP1b binding inh: blocks HP1-beta chromodomain binding to methylated histone tails; P83916; AlphaScreen HP1-beta / biotin-H3K9me3 peptide binding; Potency, µM (top dose mostly 114 µM), hits mostly inhibitors; 390,000 tested, 0.56% active; AID 540317; note: nearly all actives have a fitted effect of over 70% in size
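AlphaScreen: HP1-beta (50 nM) preformed 30 min with biotin-H3(1-18)K9me3 peptide (50 nM) in PBS pH 7.4, 0.01% Tween-20. Compound added for 30 min at RT, then streptavidin donor/nickel chelate acceptor beads (10 ug/mL) for 30 min.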
G9a block: G9a (human) methyltransferase inhibition. Potency, µM (top dose mostly 102 µM), usual class: inhibitors. 350,000 tested, 8.8% active. AID 504332. Q96KQ7. G9a H3K9 monomethylation, AlphaScreen, 2 h; note: nearly all actives have a fitted effect of over 75% in size
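Readings reflect AlphaScreen signal from monomethyl-H3K9 antibody detection. HMT at 20 nM; substrate b-H3K9 500 nM; cofactor SAM 20 uM; 2 h RT reaction; compounds tested as titrations in qHTS with 15 min preincubation.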
JMJD2A Tudor: JMJD2A Tudor domain (human) inhibition; AlphaScreen JMJD2A-Tudor / H3K4me3 peptide binding; Potency, µM (titrated, usually from 114 µM), hits mostly inhibitors; 390,000 tested, 4.4% active; AID 504339; note: nearly all actives have a fitted effect of over 50% in size
Target sequence (O75164 whole entry, looked up, the tested form may be a part): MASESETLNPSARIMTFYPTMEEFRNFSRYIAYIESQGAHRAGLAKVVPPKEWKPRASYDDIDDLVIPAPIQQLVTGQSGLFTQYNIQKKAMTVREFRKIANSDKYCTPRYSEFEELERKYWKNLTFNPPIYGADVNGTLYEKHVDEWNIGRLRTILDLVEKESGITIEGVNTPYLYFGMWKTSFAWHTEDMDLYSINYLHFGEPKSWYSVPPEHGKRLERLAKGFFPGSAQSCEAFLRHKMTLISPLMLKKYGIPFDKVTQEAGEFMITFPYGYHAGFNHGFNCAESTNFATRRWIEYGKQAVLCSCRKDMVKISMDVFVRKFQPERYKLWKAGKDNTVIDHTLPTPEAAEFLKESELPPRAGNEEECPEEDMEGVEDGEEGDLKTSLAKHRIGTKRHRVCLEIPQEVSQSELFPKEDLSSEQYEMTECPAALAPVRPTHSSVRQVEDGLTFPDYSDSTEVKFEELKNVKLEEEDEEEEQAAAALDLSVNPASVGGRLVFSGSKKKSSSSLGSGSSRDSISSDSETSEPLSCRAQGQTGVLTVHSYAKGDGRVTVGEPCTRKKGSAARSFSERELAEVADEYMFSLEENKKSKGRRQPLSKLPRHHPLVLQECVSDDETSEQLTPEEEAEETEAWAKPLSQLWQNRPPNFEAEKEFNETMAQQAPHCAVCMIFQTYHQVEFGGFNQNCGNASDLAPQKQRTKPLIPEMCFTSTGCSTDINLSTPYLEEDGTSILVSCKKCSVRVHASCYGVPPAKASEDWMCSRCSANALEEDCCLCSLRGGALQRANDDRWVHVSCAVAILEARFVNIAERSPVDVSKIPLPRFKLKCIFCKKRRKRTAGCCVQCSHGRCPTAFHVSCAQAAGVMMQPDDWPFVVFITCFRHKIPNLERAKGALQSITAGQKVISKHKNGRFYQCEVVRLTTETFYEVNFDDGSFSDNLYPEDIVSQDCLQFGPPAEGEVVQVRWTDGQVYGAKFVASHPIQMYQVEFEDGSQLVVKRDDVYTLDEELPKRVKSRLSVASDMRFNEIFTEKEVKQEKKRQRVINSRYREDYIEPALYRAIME
BAZ2B block: inhibitors of human BAZ2B bromodomain. Q9UIF8. AlphaScreen BAZ2B-H3K14Ac peptide displacement. Potency, µM (highest dose often 114 µM), hits mostly inhibitors. 360,000 tested, 4.4% active. AID 504333; note: nearly all actives have a fitted effect of over 60% in size
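Protein-peptide AlphaScreen: BAZ2B 50 nM, b-H3K14Ac 50 nM, 1x PBS pH 7.4 + 0.01% Tween-20. Preincubation 30 min RT; cpd 30 min RT (top 110 uM); beads 20 min RT, light-protected.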
TDP1 block: TDP1 (human) enzyme inhibition; AID 485290; 350,000 tested, 0.28% active; recombinant TDP1, AlphaScreen DNA substrate cleavage; Potency, µM (titrated, usually from 130 µM), most hits filed as inhibitors; Q9NUW8; note: nearly all actives have a fitted effect of over 40% in size
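AlphaScreen read-out: signal falls as enzyme removes the 3' tyrosine-FITC from a 5'-biotinylated DNA oligo (15 nM, 5 min, RT). Enzyme was E. coli-made recombinant Tdp1 at 1 nM, exposed to compound for 15 min beforehand; beads 10 ug/ml, 10 min.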
Of the large screens only hits and unclear results are named; the others gave an inactive call. Calls come from the whole dose curve; as a rule, active = well fitted curve in the direction sought with a large enough effect; inconclusive = small, poorly fitted or top-dose-only effect, or another doubt; inactive = no such curve, though single readings can be large; an effect the other way counts as inactive or inconclusive.

COc1ccc(C(=O)NC=C2C(=O)OC(C)(C)OC2=O)cc1	none
COc1ccc(CCNC(=O)c2ccc3c(c2)NC(=O)C(CSCc2cc(C)ccc2C)N3)cc1OC (stereo unspecified)	Sfp inh 45µM, G9a block 1.8µM (no result: HP1b binding inh, JMJD2A Tudor)
COCCCN1C(=O)C(=O)/C(=C(/O)c2ccc(OC)cc2)C1c1cccc(OC)c1 (stereo unspecified)	G9a block inconclusive
CCCc1sc(N)nc1-c1ccc(Cl)cc1	G9a block 45µM
O=C(Nc1ccc(O)cc1)c1c(O)c2c([nH]c1=O)CCCC2	none
N#Cc1cccc(NC(=O)Cn2nc(Cc3ccncc3)c3ccccc3c2=O)c1	none (no result: Sfp inh)
Cc1ccc2[nH]c3c(c2c1)CN(C(=O)CN1CCN(Cc2ccc4c(c2)OCO4)CC1)CC3	HP1b binding inh inconclusive, G9a block inconclusive, JMJD2A Tudor 50µM
Cc1cccc(NC(=O)CN2C(=O)COc3ccc(S(=O)(=O)N4CCC(C)CC4)cc32)c1C	none (no result: Sfp inh)
CN(CC(=O)Nc1cccc(F)c1)C(=O)CN1C(=O)NC2(CCCC2)C1=O	none (no result: Sfp inh)
COc1cc(NC(=O)c2cc([N+](=O)[O-])ccc2N2CCOCC2)ccc1NC(=O)c1ccco1	BAZ2B block 71µM (no result: G9a block)
CC(=O)OC(C)C	none (no result: Sfp inh, HP1b binding inh, G9a block, JMJD2A Tudor, BAZ2B block)
O=C(NC1CCCCC1)N1CCN(c2ccccc2Cl)CC1	none
CCCCCCN1C=C/C(=C\C=C(C#N)C#N)c2ccccc21	HP1b binding inh inconclusive, G9a block 7.1µM, JMJD2A Tudor 2.8µM, BAZ2B block 3.2µM
COc1ccccc1Nc1nn2c(=O)c3ccc(C(=O)NCc4cccnc4)cc3nc2s1	BAZ2B block 56µM (no result: HP1b binding inh, JMJD2A Tudor, TDP1 block)
CCc1ccc(CN2CCN(C(=O)c3ccco3)CC2)cc1	Sfp inh inconclusive, HP1b binding inh inconclusive, G9a block 11µM, JMJD2A Tudor 20µM, BAZ2B block 32µM (no result: TDP1 block)
COc1cc(NS(=O)(=O)c2ccc(NC(=O)c3cccc(F)c3)cc2)nc(OC)n1	none (no result: Sfp inh)
O=[N+]([O-])c1cccc(-c2ccc(/C=N/n3c(-c4ccccc4)n[nH]c3=S)o2)c1	G9a block inconclusive
O=C(COc1ccc(Cl)c2cccnc12)N1CCOCC1	none (no result: Sfp inh)
O=C1c2ccccc2C(=O)c2cc(S(=O)(=O)Nc3ccccc3)ccc21	HP1b binding inh inconclusive, G9a block inconclusive, JMJD2A Tudor inconclusive, BAZ2B block 11µM
Cc1ccn2c(NC3CCCC3)c(-c3ccccn3)nc2c1	G9a block inconclusive, JMJD2A Tudor 50.1µM, BAZ2B block 50.1µM
CCC(Oc1ccc(F)cc1)C(=O)Nc1nc2c(s1)CCCC2 (stereo unspecified)	none (no result: Sfp inh)
Cc1ccc(OCCCCCN2CCOCC2)c(Cl)c1	HP1b binding inh 50µM, JMJD2A Tudor 22µM (no result: Sfp inh, G9a block, BAZ2B block, TDP1 block)
O=[N+]([O-])c1ccc(CNc2cccc(F)c2)s1	G9a block 50µM, JMJD2A Tudor inconclusive (no result: TDP1 block)
Cc1cccc(OCc2nnc(SCC(=O)c3c(N)n(C4CC4)c(=O)[nH]c3=O)o2)c1	G9a block inconclusive (no result: Sfp inh)
COc1ccc(C(=S)N2CCN(C)CC2)cc1	Sfp inh 25.1µM
COc1ccc(S(=O)(=O)Nc2nc3ccccc3nc2Nc2ccc3c(c2)OCO3)cc1	none (no result: HP1b binding inh, JMJD2A Tudor)
CC(C)[C@H](N)c1cn([C@@H](CC(N)=O)C(=O)N2CCNCC2)nn1	JMJD2A Tudor inconclusive, BAZ2B block inconclusive (no result: Sfp inh, TDP1 block)
COc1ccc(NC(=S)NC(NC(=O)c2cccc3ccccc23)C(Cl)(Cl)Cl)c([N+](=O)[O-])c1 (stereo unspecified)	G9a block 44.7µM, JMJD2A Tudor inconclusive, BAZ2B block inconclusive
CCOC(=O)c1sc(NC(=O)C2C3C=CC(C3)C2C(=O)O)nc1C (stereo unspecified)	TDP1 block 79µM
CC(C)(C)c1nnc(NC(=O)c2cc(-c3ccccc3)nc3ccccc23)s1	Sfp inh 20µM, G9a block inconclusive
COCCOC(=O)C1=C(C)OC(N)=C(C#N)C1c1cc2cccc(C)c2nc1Cl (stereo unspecified)	Sfp inh inconclusive, BAZ2B block 50µM (no result: G9a block)
COc1cc(NC(=O)CSc2ncnc3sc4c(c23)CCC(C)C4)c(C(=O)O)cc1OC (stereo unspecified)	Sfp inh 44.7µM, G9a block 20µM
CCN(CC)c1ccc(NC(=O)c2ccc(=O)[nH]c2)cc1S(=O)(=O)Nc1ccccc1OC	Sfp inh 14µM, HP1b binding inh inconclusive, G9a block 2.5µM, JMJD2A Tudor inconclusive (no result: BAZ2B block)
COc1ccc(Cl)cc1C(=O)NCc1nnnn1-c1ccccc1	none (no result: Sfp inh)
COC(=O)C(C)Sc1ncnc2c1nnn2-c1ccc(F)cc1 (stereo unspecified)	none
CC(=O)N1c2ccccc2Oc2cc3ccccc3cc21	none
COc1cccc(C(=O)Nc2ccccc2C(=O)N2CCCC2)c1	BAZ2B block inconclusive
Cc1nnc(SCC(=O)N/N=C/c2ccc(-c3ccc(C)c(Cl)c3)o2)s1	HP1b binding inh inconclusive, G9a block 11µM
O=C(CSc1nnc(-c2cc3ccccc3cc2O)n1Cc1ccco1)c1ccc(F)cc1	HP1b binding inh inconclusive, G9a block inconclusive, JMJD2A Tudor inconclusive
O=C(Nc1ccccc1N1CCCC1)c1ccc(N2CCCC2=O)cc1	G9a block 35µM (no result: Sfp inh)
Clc1cccc(N2CCN(c3nnnn3-c3ccccc3)CC2)c1	none
[S-]c1nnc(-c2ccc(Br)cc2)n1-c1ccccc1.[Zn+2]	JMJD2A Tudor 50µM, BAZ2B block 79µM (no result: TDP1 block)
C=CCn1c(Cc2cccs2)nnc1SCC(=O)c1ccc(F)cc1	G9a block 39.8µM, JMJD2A Tudor 56.2µM
COc1cc(NC(=O)CC2C(=O)N(c3cccc(C)c3)C(=O)N2Cc2ccc(F)cc2)cc(OC)c1 (stereo unspecified)	none (no result: Sfp inh)
Cc1ccc(N=C2NC(=O)/C(=C\c3cccs3)S2)cc1C	G9a block 2.82µM, JMJD2A Tudor inconclusive
COc1ccc(CC(=O)Nc2ccc(C(C)=O)cc2)cc1	Sfp inh 50µM, BAZ2B block inconclusive
CC1CCCN(S(=O)(=O)c2ccc(NC(=O)CNC3CCCC3)cc2)C1 (stereo unspecified)	G9a block 40µM (no result: TDP1 block)
O=[N+]([O-])c1ccccc1N/N=C/c1ccccc1	none
COc1ccc(C2NN=C(c3c[nH]c4ccccc34)C2O)cc1 (stereo unspecified)	Sfp inh 56.2µM, G9a block 22.4µM, JMJD2A Tudor inconclusive, BAZ2B block inconclusive (no result: TDP1 block)
COc1cc(CNCc2ccccn2)ccc1OCC(=O)NC1CCCCC1	Sfp inh inconclusive, G9a block inconclusive, JMJD2A Tudor inconclusive, BAZ2B block 56µM

High-throughput results: PubChem, National Center for Advancing Translational Sciences (NCATS)
